The results in this text go back to PubChem BioAssay (NCI).

Compounds without any hit were thinned out: in the full panel of roughly 83,000, 20% have a hit.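 Results are percent growth after 48 hours of single-concentration exposure. 100 means growth as in untreated cells, lower positive values show inhibition; negative values down to -100 show cell death.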 Calls of active or inactive are those of the source. Rule for the calls: active = growth percent below 10; inactive = the rest.

This assay has as its system NCI-H226 lung. Briefly: NCI-60 one-dose screen, 48 h (100 = growth as untreated, 0 = no growth, -100 = all killed). The settings on record: 10 µM unless noted.
Take `CC(=O)OC[C@@]1(C)C2CC[C@]3(C)C(CC=C4C5CC(C)(C)CC[C@]5(C(=O)Nc5ccc(C)cc5)CC[C@]43C)[C@@]2(C)C[C@@H](OC(C)=O)[C@@H]1OC(C)=O` (some centres not stated): the growth was 50.6% (inactive).
The same measure for `Cc1ccc(C(=O)CSc2nc3ccc(F)cc3c(=O)n2-c2ccc(Cl)cc2)cc1`: -21.9% (active); for `COc1ccc(-c2ccnc(SCc3cc4cc(Cl)ccc4[nH]c3=O)n2)cc1`: -32.1% (active); for `COc1cc(-c2ccc(/C=N/NC(=O)c3[nH]c4ccc(Br)cc4c3-c3ccccc3)o2)cc(OC)c1OC`: 49.6% (inactive).
For `CC1=C(C(=O)OC(C)C)C(c2cccc(O)c2)NC(=S)N1` (configuration not stated), the growth is 101% (inactive).
On to `COc1cccc(COc2ccc(NC(=O)Nc3ccc(Cl)c(C(F)(F)F)c3)cc2)c1`, for which the growth is 43.2% (inactive).
Turning to `COc1ccc(C(=O)Nc2n[nH]c(Nc3ccccc3)c2C#N)cc1`, the growth is 117% (inactive).
Consider `O=C(c1ccc(OCCN2CCOCC2)cc1)C1[C@H](c2ccc(Cl)cc2)[C@@H](c2ccccc2)NC12C(=O)Nc1ccc(Cl)cc12` (some centres not stated), for which the growth was 48.3% (inactive).
Turning to `O=C(N=Nc1c(O)[nH]c2ccc([N+](=O)[O-])cc12)c1ccc2nc(-c3ccccc3)[nH]c2c1`, the growth is 60.1% (inactive).
With `CCN(CC)C(=O)N/C(N)=N/c1nc2ccccc2s1`, the growth was 39.4% (inactive).
`Nc1nnc(-c2c[nH]c3ncc(Br)cc23)c(-c2c[nH]c3ccc(F)cc23)n1`: the growth was 50.2% (inactive).
With `O=C(COc1ccc(NC(=O)Nc2ccccc2)cc1)N=Nc1c(O)[nH]c2ccc([N+](=O)[O-])cc12`, the growth was 18.6% (inactive).
